ATXN2 expr inh = reduces ATXN2 reporter expression in HEK-293 cells; Potency, µM (doses to about 57 µM), most hits filed as inhibitors; HEK-293 ATXN2-luciferase reporter, luminescence, 24 h; AID 1745845; 0.72% of 360,000 active; further: nearly all actives have a fitted effect of over 55% in size
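ATXN2-luciferase reporter cells (luciferase flanked by upstream and downstream ATXN2 gene portions) were treated 24 h at 37 °C with compounds at up to 57 uM. SteadyGlo luminescence gave expression; GF-AFC fluorescence gave viability.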
HepG2 tox-1 = HepG2 cytotoxicity, counter-screen for TGF-b inhibitors. HepG2 CAGA-GFP viability, ATP luminescence, 18 h. Potency, µM (titrated, usually from 46.1 µM), most hits filed as cytotoxic. 0.76% of 410,000 active. AID 588856
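HepG2 CAGA-GFP cells (1000/well, DMEM with 1% FBS) received compound, then TGF-beta at 500 pg/mL final, and were incubated 18 hours at 37 degrees C. Viability was read by CellTiter-Glo luminescence. Media-only wells were set as complete cell-killing and DMSO as no toxicity.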
IL1B secr inh = inhibitors of inflammasome signaling (IL-1 beta secretion) | 4.7% of 360,000 active | activity change, % at 57.5 µM | AID 743279 | THP-1 LPS/ATP IL-1B secretion, AlphaLISA, 16 h; stronger effect = lower value; in the data active means activity change below about -50%; inconclusive means mostly about -30% to -49%
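THP-1 cells pretreated 1 hr with compounds (up to 57.5 uM final), then stimulated with LPS (250 ng/mL final) plus ATP (1.25 mM final); secreted IL-1B measured by AlphaLISA after 16 hr, decreased signal indicating inhibition.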
TGFb SMAD3 inh = TGF-b pathway inhibition. HepG2 CAGA-GFP TGF-b/SMAD3 reporter, GFP fluorescence, 18 h; TGF-beta stimulated, 500 pg/mL final. Potency, µM (titrated, usually from 46.1 µM), usual class: inhibitors. AID 588855. 1.2% of 410,000 active; further: nearly all actives have a fitted effect of over 65% in size
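HEPG2 CAGA-GFP cells (1000/well, DMEM with 1% FBS) were pre-incubated 2 h at 37 degrees C, given compound by pin tool, then stimulated with TGF-beta at 500 pg/mL final for 18 h before per-cell GFP fluorescence imaging.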
ATXN viability = reduces viability in counter-screen for ATXN expression inhibitors. 0.49% of 400,000 active. S2 cells (HEK-293 line with an ATXN2-luciferase reporter) viability, CellTiter-Fluor protease fluorescence, 24 h. AID 651635. Potency, µM (doses to about 56.7 µM), hits mostly cytotoxic; further: nearly all actives have a fitted effect of over 40% in size
TGFb CAGA inh = confirmation of TGF-b signaling inhibitors in HepG2 reporter cells | shares compounds with TGFb SMAD3 inh | HepG2 CAGA-GFP TGF-b reporter, GFP fluorescence, 18 h; cells stimulated with TGF-beta, 500 pg/mL | Potency, µM (titrated, usually from 46.1 µM), most hits filed as inhibitors | 63% of 1,600 active; further: nearly all actives have a fitted effect of over 65% in size
HepG2 tox-2 = toxic to HepG2 cells in TGF-b counterscreen | AID 720535 | 27% of 1,600 active | shares compounds with TGFb SMAD3 inh | Potency, µM (top dose mostly 46.1 µM), actives largely listed as inhibitors | HepG2 CAGA-GFP viability, ATP luminescence, 18 h; cells stimulated with TGF-beta, 500 pg/mL; further: nearly all actives have a fitted effect of over 70% in size
CCL64 TGFb inh = TGF-b inhibition, CCL64 orthogonal assay; shares compounds with TGFb SMAD3 inh; CCL64 CAGA-GFP reporter, TGF-b stimulated, GFP fluorescence, 18 h; Potency, µM (highest dose often 46.1 µM), actives largely listed as inhibitors; 41% of 1,600 active; further: nearly all actives have a fitted effect of over 65% in size
COP TGFb inh = TGF-b inhibition validated with COP promoter. shares compounds with TGFb SMAD3 inh. Potency, µM (titrated, usually from 46.1 µM), most hits filed as inhibitors. HepG2 COP-GFP TGF-b reporter, GFP fluorescence, 18 h; cells stimulated by added recombinant TGF-beta. 3% of 1,600 active. AID 720537; further: nearly all actives have a fitted effect of over 70% in size
Each line names hits and unclear results; the compound was inactive in the other large screens (follow-up assays come after a bar, where shown). Sampled rows, rich in hits. Any-hit rate of the full collection: about 5.7%. Unless noted, the call rests on the fitted dose curve; in most records, active means well fitted curve in the direction sought with a large enough effect; inconclusive means small, poorly fitted or top-dose-only effect, or another doubt; inactive means no such curve, though single readings can be large; an effect the other way counts as inactive or inconclusive.

O=C(NCNC(=O)N[C@H]1C(=O)NC(=O)N1CO)N[C@H]1C(=O)NC(=O)N1CO	none (no result: ATXN2 expr inh, HepG2 tox-1, IL1B secr inh, TGFb SMAD3 inh)
COC(=O)C1=C(c2ccc(F)cc2OCc2ccccc2)C[C@@H]2CC[C@H]1N2C(=O)NCc1cccc(C(F)(F)F)c1	IL1B secr inh -59.3
COCCCn1c(N)c(C(=O)NCCC(C)C)c2nc3ccccc3nc21	IL1B secr inh -52.6, TGFb SMAD3 inh inconclusive (no result: ATXN viability)
COc1ccc(CC2NCC(O)C2OC(C)=O)cc1 (configuration not stated)	ATXN2 expr inh 0.0106µM, IL1B secr inh -109.4, TGFb SMAD3 inh 0.112µM, ATXN viability inconclusive | TGFb CAGA inh 0.103µM | HepG2 tox-2 0.366µM | CCL64 TGFb inh 0.082µM | COP TGFb inh inactive
CCC1(O)C(=O)OCc2c1cc1n(c2=O)Cc2cc3cc(O)ccc3nc2-1 (configuration not stated)	IL1B secr inh -103.5, TGFb SMAD3 inh inconclusive (no result: ATXN viability)
CC1=CC2OC3CC4OC(=O)C=CC=CC(=O)OCCC(C)C(O)C(=O)OCC2(CC1O)C4(C)C31CO1 (configuration not stated)	ATXN2 expr inh inconclusive, IL1B secr inh -97.7, ATXN viability inconclusive | TGFb CAGA inh 0.0116µM | CCL64 TGFb inh 0.0046µM | COP TGFb inh inactive
Cc1[nH]nc2ccc(-c3cncc(OC[C@@H](N)Cc4c[nH]c5ccccc45)c3)cc12	ATXN2 expr inh 2.24µM, IL1B secr inh -104.3, TGFb SMAD3 inh 1µM (no result: ATXN viability) | TGFb CAGA inh 1.64µM | HepG2 tox-2 1.3µM | CCL64 TGFb inh inactive | COP TGFb inh inactive
CCOc1cccc(CNCCc2c(C)[nH]c3ccc(OC(F)(F)F)cc23)c1O	IL1B secr inh -98.4, ATXN viability inconclusive (no result: ATXN2 expr inh)
CC1=CC2OC3CC4OC(=O)C=CC=CC(C(C)O)OCC(O)C(C)CC(=O)OCC2(CC1O)C4(C)C31CO1 (configuration not stated)	IL1B secr inh -115.8, ATXN viability inconclusive | TGFb CAGA inh 0.0411µM | CCL64 TGFb inh 0.0291µM | COP TGFb inh inactive
Cc1ccc(Cl)cc1N1CCN(C(=O)C2CCCN(S(=O)(=O)c3ccc(Br)s3)C2)CC1 (configuration not stated)	TGFb SMAD3 inh inconclusive (no result: IL1B secr inh)
COc1ccc(S(=O)(=O)N2Cc3ccccc3-n3nncc3C2)cc1	none
CC(C)c1ccc(N2C(=O)NC(=O)/C(=C\C=C\c3ccco3)C2=O)cc1	ATXN2 expr inh inconclusive, IL1B secr inh -99.9, TGFb SMAD3 inh 10µM, ATXN viability 28.2µM | TGFb CAGA inh 4.11µM | HepG2 tox-2 7.31µM | CCL64 TGFb inh 5.8µM | COP TGFb inh inactive
COC(=O)C1=C(c2ccccc2OCc2ccccc2)C[C@@H]2CC[C@H]1N2C(=O)NCc1ccc([N+](=O)[O-])cc1	IL1B secr inh -52.6
CO[C@@H](C)[C@](O)(C(=O)OCC1=CCN2CC[C@@H](O)[C@H]12)C(C)C	none (no result: ATXN2 expr inh, HepG2 tox-1, IL1B secr inh, TGFb SMAD3 inh)
Cc1[nH]c2ccc(OC(F)(F)F)cc2c1CCNCc1cccc([N+](=O)[O-])c1	ATXN2 expr inh inconclusive, IL1B secr inh -94.8, TGFb SMAD3 inh inconclusive
C[C@H](N)C(=O)c1ccccc1	none (no result: HepG2 tox-1, IL1B secr inh, TGFb SMAD3 inh)
Nc1c(C(=O)NCc2ccco2)c2nc3ccccc3nc2n1CCN1CCOCC1	ATXN2 expr inh inconclusive
CC(N)Cc1ccc2c(c1)OCO2 (configuration not stated)	none (no result: ATXN2 expr inh, HepG2 tox-1, IL1B secr inh, TGFb SMAD3 inh)
COc1ccc(S(=O)(=O)N2c3ccc(F)cc3CCC2C)cc1 (configuration not stated)	TGFb SMAD3 inh 6.31µM, ATXN viability inconclusive (no result: ATXN2 expr inh) | TGFb CAGA inh 4.11µM | HepG2 tox-2 inactive | CCL64 TGFb inh 5.8µM | COP TGFb inh inactive
CC[C@@]1(O)C(=O)OCc2c1cc1n(c2=O)Cc2cc3c(NC(=O)CN)cccc3nc2-1	ATXN2 expr inh 0.336µM, IL1B secr inh inconclusive, TGFb SMAD3 inh inconclusive (no result: ATXN viability)
Nc1c(C(=O)NCc2ccco2)c2nc3ccccc3nc2n1Cc1ccccc1	IL1B secr inh inconclusive, TGFb SMAD3 inh 11.2µM (no result: ATXN2 expr inh, ATXN viability)
CSc1cccc(CNC(=O)C2CCC(=O)N(Cc3cccc(C(F)(F)F)c3)C2)c1 (configuration not stated)	TGFb SMAD3 inh inconclusive
CC1Cc2ccccc2CN1 (configuration not stated)	none (no result: ATXN2 expr inh, IL1B secr inh, ATXN viability)
COc1ccc(-n2nnnc2C(c2ccccc2OC(F)(F)F)N2CCC(n3c(=O)[nH]c4ccccc43)CC2)cc1 (configuration not stated)	ATXN2 expr inh inconclusive, TGFb SMAD3 inh 11.2µM, ATXN viability inconclusive (no result: IL1B secr inh) | TGFb CAGA inh 5.8µM | HepG2 tox-2 inconclusive | CCL64 TGFb inh inconclusive | COP TGFb inh inactive
CCCCCCn1c(N)c(C(=O)NCCN2CCOCC2)c2nc3ccccc3nc21	IL1B secr inh -73.2, TGFb SMAD3 inh 15.8µM
O=C1NCCOC(=O)[C@@H](Cc2ccc(F)cc2)CC/C=C/C[C@H]1CC(=O)N(CCO)Cc1ccccc1	none
CCCCCn1c(N)c(C(=O)NCCN2CCOCC2)c2nc3ccccc3nc21	IL1B secr inh -58.4, TGFb SMAD3 inh inconclusive
CCOC(=O)C1(c2ccccc2)CCN(CCc2ccc(N)cc2)CC1	none (no result: HepG2 tox-1, IL1B secr inh, TGFb SMAD3 inh)
COC(=O)C1=C(c2ccc(F)cc2OCc2ccccc2)C[C@@H]2CC[C@H]1N2C(=O)NCc1ccc(Br)cc1	IL1B secr inh -59.7, ATXN viability inconclusive
CCCCc1ccc2[nH]cc(CCN)c2c1	ATXN2 expr inh inconclusive, IL1B secr inh -89.1, TGFb SMAD3 inh inconclusive
COc1ccc2[nH]c(C)c(CCNCc3cccnc3)c2c1	none
CC[C@@]1(O)C(=O)OCc2c1cc1n(c2=O)Cc2cc3ccccc3nc2-1	ATXN2 expr inh 0.0193µM (no result: IL1B secr inh, ATXN viability)
CCOc1ccc(CC(=O)Nc2ccc3c(c2)N(C)C(=O)c2ccccc2S3)cc1OCC	ATXN viability inconclusive (no result: IL1B secr inh)
COC(=O)C1=C(c2ccc(F)cc2OCc2ccccc2)C[C@@H]2CC[C@H]1N2C(=O)NCc1cccc(OC)c1	IL1B secr inh inconclusive, ATXN viability inconclusive

Compound activity deposited in PubChem BioAssay by National Center for Advancing Translational Sciences (NCATS).
